Hit rate of the full screen: of about 350,000 compounds, about 700 (0.2%) were called active. A call without a number means that no potency is given here. Calls follow the shape of the dose curve; as a rule, active = well fitted inhibition curve with a large enough effect; inconclusive = small, poorly fitted or top-dose-only effect; inactive = flat fitted curve, though single readings scatter. This excerpt belongs to a sample that is enriched for actives.
target: RecQ-like DNA helicase BLM (Homo sapiens) (UniProt P54132); assay: qHTS Assay for Inhibitors of Bloom's syndrome helicase (BLM); conditions: recombinant BLM DNA unwinding, fluorescence dequenching; series mostly up to 56.1 µM; also: nearly all actives have a fitted effect of over 35% in size
Potency is read from the fitted curve at half-maximal effect.

RecQ-like DNA helicase BLM (Homo sapiens), sequence (P54132 whole entry, looked up): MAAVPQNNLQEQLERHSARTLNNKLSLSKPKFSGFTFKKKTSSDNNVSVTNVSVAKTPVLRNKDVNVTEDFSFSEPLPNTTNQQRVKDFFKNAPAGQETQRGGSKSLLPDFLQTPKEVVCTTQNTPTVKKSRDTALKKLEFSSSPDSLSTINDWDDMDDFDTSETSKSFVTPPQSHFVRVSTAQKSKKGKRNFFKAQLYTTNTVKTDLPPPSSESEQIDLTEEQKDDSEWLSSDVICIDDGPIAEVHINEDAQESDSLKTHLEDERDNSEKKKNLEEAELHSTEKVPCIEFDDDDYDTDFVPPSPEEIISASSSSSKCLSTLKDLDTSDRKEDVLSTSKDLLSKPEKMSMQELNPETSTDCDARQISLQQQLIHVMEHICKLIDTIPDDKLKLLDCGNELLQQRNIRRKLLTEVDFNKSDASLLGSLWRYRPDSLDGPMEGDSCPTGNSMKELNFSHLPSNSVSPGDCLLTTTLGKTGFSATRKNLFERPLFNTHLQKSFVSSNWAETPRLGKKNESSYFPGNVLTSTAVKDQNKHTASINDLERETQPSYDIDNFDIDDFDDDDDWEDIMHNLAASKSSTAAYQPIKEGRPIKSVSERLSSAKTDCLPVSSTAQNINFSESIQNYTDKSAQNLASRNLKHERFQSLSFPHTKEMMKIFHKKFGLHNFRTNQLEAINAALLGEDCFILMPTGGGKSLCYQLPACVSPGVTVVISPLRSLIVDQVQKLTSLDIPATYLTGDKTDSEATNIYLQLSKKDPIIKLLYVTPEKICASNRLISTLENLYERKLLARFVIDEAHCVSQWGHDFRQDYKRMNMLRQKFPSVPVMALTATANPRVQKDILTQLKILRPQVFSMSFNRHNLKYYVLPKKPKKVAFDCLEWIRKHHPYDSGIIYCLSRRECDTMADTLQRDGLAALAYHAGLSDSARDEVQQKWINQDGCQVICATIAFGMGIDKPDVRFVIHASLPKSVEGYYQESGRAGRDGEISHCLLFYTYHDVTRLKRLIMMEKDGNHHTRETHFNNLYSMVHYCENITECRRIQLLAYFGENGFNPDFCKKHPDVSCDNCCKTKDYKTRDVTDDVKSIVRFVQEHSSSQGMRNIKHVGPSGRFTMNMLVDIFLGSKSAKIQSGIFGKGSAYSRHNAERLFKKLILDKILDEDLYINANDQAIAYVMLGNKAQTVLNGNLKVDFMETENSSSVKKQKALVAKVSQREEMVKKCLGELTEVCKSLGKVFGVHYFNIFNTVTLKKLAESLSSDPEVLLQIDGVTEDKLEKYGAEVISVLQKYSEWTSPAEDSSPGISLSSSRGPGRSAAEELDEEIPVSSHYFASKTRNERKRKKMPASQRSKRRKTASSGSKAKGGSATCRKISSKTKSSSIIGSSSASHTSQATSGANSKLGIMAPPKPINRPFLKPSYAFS

| SMILES | Potency |
| --- | --- |
| CCc1nn(CC(=O)NCC(C)c2ccccc2)c(=O)c2cc3occc3n12 (stereo unspecified) | inactive |
| C=C1CCN(C(CC(C)C)C(=O)N2CCOCC2)S(=O)(=O)c2ccccc21 (stereo unspecified) | inactive |
| CC1CN(C(=O)N2CCC(C(=O)NCc3ccco3)CC2)c2cc(Cl)ccc2O1 (stereo unspecified) | inactive |
| COc1ccc(/C=C2/SC(=O)N(CCCCCC(=O)Nc3ccccc3C(=O)O)C2=S)cc1 | inactive |
| Oc1c(C(c2ccc(F)cc2)N2CCN(Cc3ccccc3)CC2)sc2nc(-c3ccco3)nn12 (stereo unspecified) | inactive |
| Oc1ccc(Cl)c2c1CCC2 | inactive |
| COc1ccc2c(-c3ccccc3)cc(SCC(=O)N(C)C3CCS(=O)(=O)C3)nc2c1 (stereo unspecified) | inactive |
| COc1ccc(S(=O)(=O)NCC(c2ccc(N(C)C)cc2)N2CCc3ccccc32)cc1OC (stereo unspecified) | inactive |
| Cc1ccc(N=C2NC(=O)/C(=C/C=C/c3ccco3)S2)cc1C | 11.2 µM (active) |
| CC1(C)OC2CC(=O)OC[C@@]23C1CC(=O)[C@]1(C)C3CC[C@@]2(C)C(c3ccoc3)OC(=O)C3O[C@@]321 (stereo partly specified) | inactive |
| CCCS(=O)(=O)c1ncc(Cl)c(C(=O)Nc2scc(-c3ccccc3)c2C(=O)OCC)n1 | inactive |
| CCOc1ccc(OCC)c(NC(=O)CN(c2ccc(C)cc2)S(=O)(=O)c2c(C)n[nH]c2C)c1 | inactive |
| O=C(c1cnccn1)N1CCC2(CCCN(Cc3ccccc3)C2)CC1 | inactive |
| O=C(Nc1cc(C(=O)Nc2ccc(S(=O)(=O)O)cc2)cc(C(=O)Nc2ccc(S(=O)(=O)O)cc2)c1)Nc1cc(C(=O)Nc2ccc(S(=O)(=O)O)cc2)cc(C(=O)Nc2ccc(S(=O)(=O)O)cc2)c1 | inactive |
| COc1ccc(Nc2ncc3c(n2)CCN(C(=O)OC(C)(C)C)C3)cc1 | inactive |
| CCCCC/C=C\C/C=C\C/C=C\CCCCC(=O)NCC(=O)O | inactive |

| SMILES | Potency |
| --- | --- |
| O=C(c1ccncc1)N1CCC2(CCCN(C(c3ccccc3)c3ccccc3)C2)CC1 | inactive |
| COC(=O)[C@H]1C[C@@H]1[C@H](NC(=O)Oc1ccc(F)cc1)c1ccccc1 | inactive |
| FC(F)(F)c1ccccc1-c1cc(NCc2ccccc2)ncn1 | inactive |
| CCC[C@@H]1C[C@@]1(CCC)C(NS(=O)(=O)c1cccc2cccnc12)c1ccc(Cl)cc1 (stereo partly specified) | inactive |
| O=C(c1cc2c(s1)CCC2)N1CCN(c2ccccc2)CC1 | 12.6 µM (active) |
| O=C(OCc1ccccc1)c1ccc(O)cc1 | inactive |
| COc1ccc(NC(=O)CSc2nc(NS(=O)(=O)c3ccc(C)cc3)cc(=O)[nH]2)cc1 | 22.4 µM (active) |
| COC(=O)c1cc(NC(=O)c2sc3ccccc3c2Cl)cc(C(=O)OC)c1 | inactive |
| C=C1C([C@@]2(C)C(OC(C)=O)CC(=O)O[C@@](C)(COC(C)=O)C2CC(=O)OC)C(OC=O)C(OC(=O)C(O)C(C)CC)[C@]2(C)C(c3ccoc3)CC(=O)C12O (stereo partly specified) | inactive |
| O=C(CCOc1ccccc1)N(Cc1cccnc1)c1nc2ccc(Cl)cc2s1 | inactive |
| Oc1ccc(N=Cc2c(O)ccc3ccccc23)cc1 | 31.6 µM (active) |
| CCC(C)[C@@H](N)C(=O)O (stereo partly specified) | inactive |
| Cc1cccc(CNc2ccnc(-c3cccnc3)n2)c1 | inactive |
| O=C(c1cnccn1)N1CCC2(CCN(Cc3cc(C(F)(F)F)cc(C(F)(F)F)c3)CC2)CC1 | inactive |
| O=C(O)c1ccc(/C=C2/SC(=S)N(c3cccc(C(F)(F)F)c3)C2=O)cc1 | inactive |
